# D2 antag: antagonizes the human D2 dopamine receptor | P14416 | HEK293 TREx D2 cells, calcium flux, dopamine EC80 | inhibition, % at 10 µM | actives 2% (n = 340,000); in the data active means inhibition above about 30%; inactive means below that, where a call was filed; further: 0% is about no effect
# Target sequence (P14416 whole entry, looked up): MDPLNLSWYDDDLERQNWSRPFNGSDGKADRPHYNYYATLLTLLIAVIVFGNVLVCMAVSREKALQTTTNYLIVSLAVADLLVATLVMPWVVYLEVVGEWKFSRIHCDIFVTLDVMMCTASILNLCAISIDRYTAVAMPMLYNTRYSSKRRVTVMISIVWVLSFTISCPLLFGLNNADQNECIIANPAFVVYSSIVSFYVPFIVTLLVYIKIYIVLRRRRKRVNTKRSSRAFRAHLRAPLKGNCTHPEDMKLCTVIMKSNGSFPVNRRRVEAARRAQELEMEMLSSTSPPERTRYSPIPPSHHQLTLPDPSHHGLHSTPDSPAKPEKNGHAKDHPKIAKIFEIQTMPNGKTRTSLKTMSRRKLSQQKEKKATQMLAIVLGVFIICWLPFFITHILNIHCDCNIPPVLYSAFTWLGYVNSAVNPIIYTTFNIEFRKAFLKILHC
#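 Read-out: kinetic calcium fluorescence (1 cycle/s) in inducible HEK293 T-REx D2 cells after an EC80 dopamine addition that followed 180 s compound preincubation. Loss of the dopamine response indicates antagonism.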
# D2 ag-1: activates the human D2 dopamine receptor; P14416; HEK293 T-REx D2 cells, calcium flux agonist mode; activation, % at 2 µM; actives 0.53% (n = 340,000);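 active means activation over 3 SD above normal in the single-dose calcium agonist read, cut at about 30% in these data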; further: 0% is about no effect
#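 Agonism scored from kinetic calcium signal (1 read/sec, 180 s) following compound pin transfer, after a 10 s baseline. Cells: HEK293 Trex line expressing inducible D2 receptor coupled to calcium, dye-loaded after overnight culture at 30 C.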
# D2 PAM-1: positively modulates the human D2 dopamine receptor allosterically; P14416; HEK293 T-REx D2, calcium flux, EC20 dopamine potentiation; potentiation, % at 10 µM; actives 0.34% (n = 340,000); AID 485347;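 active means potentiation over 3 SD above the plate norm, cut at about 30% in these data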; further: 0% is about no effect
#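 Primary screen. Calcium kinetics in induced HEK293 T-REx D2 cells: compound pre-addition 180 s, EC20 dopamine, 180 s more.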
# D2 ag-2: agonists of human D2 dopamine receptor (beta-arrestin); P14416; DiscoveRx PathHunter D2 beta-arrestin, luminescence, 90 min; 100% = 57 uM dopamine signal; activation, % (no concentration beside the values); actives 0.084% (n = 360,000); in the data active means activation above about 40%
#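 Agonist mode: compounds alone added to overnight-plated D2 PathHunter cells for 90 min at 37 C, with 57 uM final dopamine (EC100) defining full response. Beta-arrestin recruitment detected by chemiluminescent reagent, read after 1 h at ambient temperature.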
# D2 PAM-2: human D2 receptor positive allosteric modulation; P14416; DiscoveRx D2 beta-arrestin cells, luminescence, 90 min; 100% = 57 uM dopamine signal; potentiation, % (no concentration beside the values); actives 0.23% (n = 360,000); in the data active means potentiation above about 50%
#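 PathHunter D2 cells, attached overnight at 37 deg C, received compound in DMSO plus dopamine at EC20 (50 nM final) for 90 min at 37 deg C. Beta-arrestin recruitment was read as luminescence after 1 h with detection reagent at ambient temperature.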
# The depositor's hits bear a star; / = no result given. Sampled rows, rich in hits. Any-hit rate of the full collection: about 2.4%.
SMILES,D2 antag,D2 ag-1,D2 PAM-1,D2 ag-2,D2 PAM-2
COc1cc(C)cc(CN2CC=C(c3ccccc3)CC2)c1O,88*,-8,-30,8,-21
OC(CCNCCc1c[nH]c2ccccc12)C(F)(F)Cl (stereo not given),53*,14,-43,-4,3
CCCCn1c(NC(=O)c2ccc(Br)o2)c(C(=O)OCC)c2nc3ccccc3nc21,-5,37*,-16,-15,-14
CCCN1CCc2cc(O)cc3c2[C@H]1Cc1ccc(O)c(O)c1-3,/,/,/,241*,129*
Cc1ccc2c(c1)C1C[N+](C)(CC(=O)c3ccc(Cl)cc3Cl)CCC1N2C(=O)c1ccc(F)cc1 (stereo not given),/,/,/,-1,-8
Cc1cc2c(C(F)(F)F)cc(=O)oc2c2c1NCCC2,-18,20,5,1,3
COC(=O)C1=C(c2ccccc2OCc2ccccc2)C[C@@H]2CC[C@H]1N2C(=O)NC1CCN(Cc2ccccc2)CC1,59*,0,-21,5,-24
OCCN1C2CCC1CC(O)(c1ccc(F)cc1)C2 (stereo not given),48*,1,-19,-2,-39
C=C(COC(=O)CCC(=O)O)CC1CC(O)[C@]2(C)OC3CC4OC5C[C@]6(C)O[C@]7(C)CCC8OC9C[C@]%10(C)OC%11C(C)=CC(=O)OC%11CC%10OC9C[C@@H](C)C8OC7CC6O[C@]5(C)C/C=C\C4OC3CC2O1 (stereo not given in full),20,0,6,-2,-52
Cn1c(=O)cc(OCCCC(=O)N2CCC3(CC2)OCCO3)c2ccccc21,/,/,/,-1,4
COc1ccc(C(=O)C(Cc2ccccc2)N(C)C)cc1 (stereo not given),1,1,-3,-2,-21
Cc1ccc2c(c1)CC1(CN2C)C(=O)NC(=O)N(c2ccccc2C)C1=O (stereo not given),-48,1,-8,-1,-12
CCCC(=O)NC(Oc1ccc(C(C)=O)cc1)C(Cl)(Cl)Cl (stereo not given),-12,1,10,13,-3
O=C(C[N+]12CCC(CC1)C(CO)C2)c1ccc([N+](=O)[O-])cc1 (stereo not given),8,1,1,-3,2
CN1C(=O)N(C)C(=O)C2(Sc3ccccc3C2=O)C1=O,-9,0,-2,-2,-5
COC(=O)C1=C(c2ccc(OCc3ccccc3)cc2)C[C@@H]2CC[C@H]1N2C(=O)NCc1ccc(F)cc1,/,/,/,-9,-6
CN1/C(=C\C=C2C(=O)NC(=S)NC2=O)C(C)(C)c2ccccc21,31*,128*,7,-2,7
O=C1NC(=O)C2(Cc3cc([N+](=O)[O-])ccc3N3CCN(C(=O)c4ccccc4)CC32)C(=O)N1 (stereo not given),-12,0,16,-6,-9
CC(=O)n1cc(C=C2C(=O)NC(=O)NC2=O)c2ccccc21,-7,0,3,-2,-35
CN1CCc2cc(O)cc3c2[C@H]1Cc1ccc(O)c(O)c1-3,/,/,/,106*,101*
COc1ccc2c(CN3CC=C(c4ccccc4)CC3)cc(=O)oc2c1,2,0,-5,-2,-21
CCCCCCn1c(=O)c(C(=O)Nc2c(C)n(C)n(-c3ccccc3)c2=O)c(O)c2ccccc21,6,1,-3,-1,-3
COc1ccc(C(CNC(=O)c2ccc3c(c2)CCC3)N(C)C)cc1 (stereo not given),80*,-1,-28,-4,-17
OC(CNCCc1c[nH]c2ccccc12)C(F)(F)F (stereo not given),12,0,-4,5,3
COc1ccc(C(C)=O)cc1CN1CC=C(c2ccccc2)CC1,78*,3,-27,-1,-10
SMILES,D2 antag,D2 ag-1,D2 PAM-1,D2 ag-2,D2 PAM-2
COc1ccc(N2CCN(CCc3ccncc3)CC2)cc1,-22,3,/,-1,-14
OC(C#CCN1CCOCC1)(c1ccccc1)C1CCCC1 (stereo not given),/,/,/,0,-27
Cc1ccc2c(c1)C1CN(C)CCC1N2C(=O)/C(C#N)=C/c1ccc2c(c1)OCO2 (stereo not given),48*,0,-9,-2,-6
Cc1cccc(CNCCc2c[nH]c3ccccc23)c1,47*,1,-19,0,-8
O=c1cc(C(F)(F)F)c2cc3c4c(c2o1)CCCN4CCC3,79*,143*,-20,-1,9
O=C(C[N+]12CCC(CC1)C(OC(=O)c1ccccc1)C2)c1ccc([N+](=O)[O-])cc1 (stereo not given),33*,-1,4,0,-2
COC(=O)C1=C(c2ccc(F)cc2OCc2ccccc2)C[C@@H]2CC[C@H]1N2C(=O)NC1CCN(Cc2ccccc2)CC1,26,0,-19,-4,-17
Clc1ccccc1CNCCc1c[nH]c2ccccc12,/,/,/,0,-33
c1ccc(CNCCc2c[nH]c3ccccc23)cc1,61*,9,-31,5,-4
Fc1ccc(CNCCc2ccc3c(c2)OCO3)cc1,-14,0,-2,1,-32
O=[N+]([O-])c1ccc(NCc2ccccc2)c2nonc12,44*,135*,-21,5,4
NC1=C([N+](=O)[O-])C(c2ccc3c(c2)OCO3)c2c(c3ccccc3oc2=O)O1 (stereo not given),-17,-2,5,0,-3
Fc1cccc(CNCCc2c[nH]c3ccccc23)c1,3,13,-17,-1,-59
CN1CCc2nc3sc(C(=O)NC4CC4)c(N)c3cc2C1,17,1,2,-4,-2
CCC1C2CC3C4N(C)c5ccccc5C45CC(C2C5O)N3[C@@H]1O (stereo not given in full),16,1,-30,0,-25
COC(=O)C1=C(c2ccc(C(C)=O)cc2)C[C@@H]2CC[C@H]1N2C(=O)NC(C)C,52*,0,-6,1,-3
O=C1NC(=O)C(=C/C=C/c2coc3ccc(Br)cc3c2=O)C(=O)N1,-8,19,9,/,/
CC1(C)Cc2c(sc3c2C(=O)NC(c2cccnc2)N3)CO1 (stereo not given),69*,1,/,-3,-4
CCC1(c2ccccc2)C(=O)N(C)C(=O)N(C)C1=O,34*,1,-15,2,-6
CCC(C)C12CN3CCN(CC(C)(C3)C1O)C2 (stereo not given),-15,0,15,2,-2
CCS(=O)(=O)CCSP(=O)(OC)OC,/,/,/,-4,-20
c1ccc(CCc2ccc3n2Cc2cnnn2-c2ccccc2-3)cc1,/,/,/,-1,2

# Bioassay records deposited in PubChem by National Center for Advancing Translational Sciences (NCATS).
